Source: the supplement of paper PMC12494721
Counter-ions that a name gives are not always drawn.

Legend:
Conditions in all cases: incubation time: 27 h, anaerobic, 37 °C;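 for the amine columns active = adjusted P below 0.05 in both replicates with a change the same way and a mean fold change under 0.8 or over 1.25; inactive = the rest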
[1] = test system: Clostridium sporogenes DSM 1664; experiment: growth (OD595) fold change vs plate DMSO controls (fold change (ratio)); higher = more growth
How it was run: (§1)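 Growth is expressed as the fold change relative to the median of the DMSO control wells on each plate. Cultures in mGAM were grown anaerobically in 96-well plates for 27 h at 37 °C, shaken, and read at 595 nm. Readings were blank-subtracted, corrected for compound background with 20 µM compound solutions in water, and converted to OD with a calibration factor of 5. Fold changes above 1.5 were set to NA, and each value is the mean of 2 biological replicates.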

[2] = test system: Escherichia coli IAI1; experiment: as above
How it was run: as §1

[3] = test system: Klebsiella aerogenes DSM 30053; experiment: as above
How it was run: as §1

[4] = test system: Ruminococcus gnavus DSM 108212; experiment: as above
How it was run: as §1

[5] = test system: Klebsiella aerogenes DSM 30053; experiment: fold change of Histamine concentration vs plate DMSO controls (fold change (ratio)); higher = more amine produced, active = hit call of the paper (significant change in both replicates, either direction)
How it was run: (§2)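 Using LC–triple-quadrupole MS with dynamic MRM, amines were quantified against external calibration curves and corrected for drift within each batch. Samples were whole anaerobic mGAM cultures of four gut strains, grown 27 h at 37 °C from OD 0.1 before 1:1 dilution, extracted with cold acetonitrile/methanol containing 0.1% formic acid and centrifuged. Compounds were present at 20 µM final (sweeteners at 50 µM final). The numbers are fold changes versus plate DMSO controls, each the mean of 2 biological replicates.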

[6] = test system: Clostridium sporogenes DSM 1664; experiment: fold change of Tryptamine concentration vs plate DMSO controls (fold change (ratio)); higher = more amine produced, active = hit call of the paper (significant change in both replicates, either direction)
How it was run: as §2

[7] = test system: Ruminococcus gnavus DSM 108212; experiment: as above
How it was run: as §2

[8] = test system: Escherichia coli IAI1; experiment: fold change of Putrescine concentration vs plate DMSO controls (fold change (ratio)); higher = more amine produced, active = hit call of the paper (significant change in both replicates, either direction)
How it was run: as §2

[9] = test system: Klebsiella aerogenes DSM 30053; experiment: as above
How it was run: as §2

[10] = test system: Escherichia coli IAI1; experiment: fold change of Cadaverine concentration vs plate DMSO controls (fold change (ratio)); higher = more amine produced, active = hit call of the paper (significant change in both replicates, either direction)
How it was run: as §2

[11] = test system: Klebsiella aerogenes DSM 30053; experiment: as above
How it was run: as §2

[12] = test system: Ruminococcus gnavus DSM 108212; experiment: fold change of 2-Phenylethylamine concentration vs plate DMSO controls (fold change (ratio)); higher = more amine produced, active = hit call of the paper (significant change in both replicates, either direction)
How it was run: as §2

Row | Compound | growth [1] | growth [2] | growth [3] | growth [4] | fold change of Histamine concentration [5] | fold change of Tryptamine concentration [6] | fold change of Tryptamine concentration [7] | fold change of Putrescine concentration [8] | fold change of Putrescine concentration [9] | fold change of Cadaverine concentration [10] | fold change of Cadaverine concentration [11] | fold change of 2-Phenylethylamine concentration [12]
1 | CC(N)C12CC3CC(CC(C3)C1)C2 (stereo unspecified) [Rimantadine hydrochloride] (20 µM) | 0.858 | 0.975 | 0.955 | 0.786 | 1.01 (inactive) | 0.984 (inactive) | 1 (inactive) | 0.947 (inactive) | 1.01 (inactive) | 1.01 (inactive) | 0.994 (inactive) | 0.987 (inactive)
2 | O=C1NCCN1CCN1CCC(c2cn(-c3ccc(F)cc3)c3ccc(Cl)cc23)CC1 [Sertindole] (20 µM) | 0.981 | 1.05 | 1.09 | 1.16 | 0.923 (inactive) | 0.952 (inactive) | 0.908 (inactive) | 1.31 (inactive) | 0.982 (inactive) | 0.999 (inactive) | 1 (inactive) | 1.09 (inactive)
3 | CC1=NN(c2ccccc2)C(=O)C1 [Edaravone] (20 µM) | 0.889 | 1.03 | 1.02 | 0.963 | 0.97 (inactive) | 0.939 (inactive) | 1.01 (inactive) | 1.03 (inactive) | 1.02 (inactive) | 0.986 (inactive) | 1.01 (inactive) | 0.984 (inactive)
4 | O=C(O)C[C@H](O)C[C@H](O)/C=C/c1c(C2CC2)nc2ccccc2c1-c1ccc(F)cc1 [Pitavastatin calcium] (20 µM) | 1.08 | 1.01 | 0.996 | 1.12 | 1.03 (inactive) | 0.992 (inactive) | 0.997 (inactive) | 1.01 (inactive) | 1.01 (inactive) | 1 (inactive) | 0.997 (inactive) | 1.04 (inactive)
5 | Cc1ccnc2c1NC(=O)c1cccnc1N2C1CC1 [Nevirapine] (20 µM) | 0.962 | 0.959 | 1.01 | 0.868 | 0.914 (inactive) | 1 (inactive) | 1.12 (inactive) | 0.955 (inactive) | 1.02 (inactive) | 1.02 (inactive) | 1.01 (inactive) | 1.12 (inactive)
6 | CCCOc1ccc(C(=O)OCCN(CC)CC)cc1N [Proparacaine hydrochloride] (20 µM) | 1.19 | 1.08 | 1.14 | 1.03 | 0.892 (inactive) | 1.09 (inactive) | 1.08 (inactive) | 1.13 (inactive) | 0.98 (inactive) | 0.971 (inactive) | 1.04 (inactive) | 1.14 (inactive)
7 | Cc1ccc(S(=O)(=O)NC(=O)NN2CC3CCCC3C2)cc1 (stereo unspecified) [Gliclazide] (20 µM) | 1.15 | 1.06 | 0.986 | 0.999 | 1.04 (inactive) | 1.06 (inactive) | 1.12 (inactive) | 0.995 (inactive) | 1 (inactive) | 0.883 (inactive) | 1 (inactive) | 1.12 (inactive)
8 | Nc1ccccc1S(N)(=O)=O [o-Sulfanilamide] (20 µM) | 0.883 | 1.01 | 1.01 | 1 | 1.02 (inactive) | 0.958 (inactive) | 0.928 (inactive) | 1.03 (inactive) | 1.01 (inactive) | 1 (inactive) | 1 (inactive) | 0.905 (inactive)
9 | O=P(O)(O)C(O)(Cn1ccnc1)P(=O)(O)O [Zoledronic acid hydrate] (20 µM) | 1.08 | 0.974 | 0.978 | 1 | 1.08 (inactive) | 0.973 (inactive) | 0.629 (inactive) | 0.987 (inactive) | 1.02 (inactive) | 1.05 (inactive) | 1 (inactive) | 0.627 (inactive)
10 | N[C@@H](C(=O)N[C@@H]1C(=O)N2C(C(=O)O)=C(Cl)CS[C@H]12)c1ccccc1 [Cefaclor hydrate] (20 µM) | 0.594 | 0.999 | 1.06 | 0.999 | 0.947 (inactive) | 0.846 (inactive) | 0.783 (inactive) | 0.939 (inactive) | 1.07 (inactive) | 1.23 (inactive) | 1.03 (inactive) | 0.859 (inactive)
11 | CS(=O)(=O)c1ccc([C@@H](O)[C@@H](CF)NC(=O)C(Cl)Cl)cc1 [Florfenicol] (20 µM) | 0 | 0.0375 | 0.0697 | 0.306 | 0.0871 (active) | 0.0346 (active) | 0.122 (active) | 0.217 (active) | 0.459 (inactive) | 0.177 (active) | 0.508 (inactive) | 0.143 (active)
12 | Cc1c(NC(C)C)c(=O)n(-c2ccccc2)n1C [Isopyrin hydrochloride] (20 µM) | 1.12 | 1.02 | 1.02 | 1 | 0.951 (inactive) | 1.03 (inactive) | 1.2 (inactive) | 1.14 (inactive) | 0.943 (inactive) | 1.02 (inactive) | 1 (inactive) | 1.32 (inactive)
13 | CN(C)CCn1nnnc1SCC1=C(C(=O)O)N2C(=O)[C@@H](NC(=O)Cc3csc(N)n3)[C@H]2SC1 [Cefotiam hydrochloride] (20 µM) | 0 | 0.00521 | 1.05 | 0.248 | 1.27 (inactive) | 0.0154 (active) | 0.0411 (active) | 0.121 (active) | 1.08 (inactive) | 0.522 (active) | 1.14 (inactive) | 0.0464 (active)
14 | N=C(N)NC(=O)Cc1c(Cl)cccc1Cl [Guanfacine hydrochloride] (20 µM) | 0.939 | 0.961 | 1.03 | 0.811 | 0.903 (inactive) | 0.953 (inactive) | 1.01 (inactive) | 1.02 (inactive) | 0.99 (inactive) | 1.01 (inactive) | 1.01 (inactive) | 1.02 (inactive)
15 | OCCN(CCO)c1nc(N2CCCCC2)c2nc(N(CCO)CCO)nc(N3CCCCC3)c2n1 [Dipyridamole] (20 µM) | 0.986 | 1.03 | 0.521 | 0.969 | 0.47 (inactive) | 0.971 (inactive) | 1 (inactive) | 1.03 (inactive) | 0.51 (inactive) | 1 (inactive) | 0.5 (inactive) | 0.994 (inactive)
16 | COc1ccccc1N1CCN(CCCCNC(=O)c2ccc3ccccc3c2)CC1 (20 µM) | 0.826 | 0.976 | 0.969 | 0.893 | 0.972 (inactive) | 1.13 (inactive) | 1.08 (inactive) | 1.04 (inactive) | 0.962 (inactive) | 0.795 (inactive) | 1.02 (inactive) | 1.3 (inactive)
17 | CO/N=C(\C(=O)N[C@@H]1C(=O)N2C(C(=O)[O-])=C(C[n+]3ccn4ncccc43)CS[C@H]12)c1nsc(N)n1 [Cefozopran hydrochloride] (20 µM) | 0 | 0.102 | 0.153 | 0.0221 | 1.35 (active) | 0.0264 (active) | 0.0903 (active) | 2.2 (active) | 0.898 (inactive) | 2 (active) | 1.05 (inactive) | 0.0687 (active)
18 | CCOC(=O)OC(C)OC1=C(C(=O)Nc2ccccn2)N(C)S(=O)(=O)c2ccccc21 (stereo unspecified) [Ampiroxicam] (20 µM) | 1.02 | 0.978 | 1.03 | 1.1 | 0.908 (inactive) | 0.998 (inactive) | 0.999 (inactive) | 0.976 (inactive) | 0.998 (inactive) | 0.983 (inactive) | 1.01 (inactive) | 0.99 (inactive)
19 | CN1CCC[C@@H]1CCO[C@](C)(c1ccccc1)c1ccc(Cl)cc1 [Clemastine fumarate] (20 µM) | 1.2 | 1.02 | 1.09 | 0.749 | 0.843 (inactive) | 1 (inactive) | 0.851 (inactive) | 1.06 (inactive) | 0.975 (inactive) | 1.12 (inactive) | 1.03 (inactive) | 0.886 (inactive)
20 | N=c1ccn2c(n1)O[C@H]1[C@H](O)[C@@H](CO)O[C@H]12 [Ancitabine hydrochloride] (20 µM) | 1.2 | 1.01 | 0.999 | 0.855 | 1.06 (inactive) | 0.98 (inactive) | 0.744 (active) | 1.02 (inactive) | 0.991 (inactive) | 1 (inactive) | 0.992 (inactive) | 0.794 (inactive)
21 | CC(=O)Nc1ccccc1 [Acetanilide] (20 µM) | 1.1 | 0.998 | 1 | 0.941 | 1.01 (inactive) | 1.03 (inactive) | 1.02 (inactive) | 1.04 (inactive) | 1.02 (inactive) | 0.982 (inactive) | 1.01 (inactive) | 1.05 (inactive)
22 | CN(C)/N=N/c1[nH]cnc1C(N)=O [Dacarbazine] (20 µM) | 0.822 | 1 | 1.06 | 1.02 | 0.954 (inactive) | 1 (inactive) | 1.01 (inactive) | 0.984 (inactive) | 1.01 (inactive) | 0.993 (inactive) | 1.02 (inactive) | 1.05 (inactive)
23 | NS(=O)(=O)c1cc2c(cc1C(F)(F)F)NC(Cc1ccccc1)NS2(=O)=O (stereo unspecified) [Bendroflumethiazide] (20 µM) | 0.897 | 1.01 | 1.06 | 1.05 | 0.915 (inactive) | 0.993 (inactive) | 0.993 (inactive) | 0.977 (inactive) | 0.971 (inactive) | 0.959 (inactive) | 1 (inactive) | 0.957 (inactive)
